Experimental data taken from PubChem BioAssay AID1159580 (chemical genetic matrix, 2015).
Hit rate of the full screen: of about 5,500 compounds, about 2,000 (36%) were called active. Not shown: some 18% with an inconclusive outcome. Rule as the data show it: active = normalized growth mostly below about 0.91 (no sharp cut-off); inconclusive = no clear call, values can overlap the other calls; inactive = mostly above about 0.92. This is one part of the list.

Test: chemical genetic growth profiling, strain panel (AID 1159580);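 also: tested at 20 µM; growth read once vehicle control cultures reached saturation at 30 °C; 1 = growth at the plate median or of vehicle wells; lower values mean less growth of the strain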
Details: S. cerevisiae deletion strains, growth OD

Measured: normalized growth

C[C@H]1O[C@@H](n2cc(F)c(=O)[nH]c2=O)[C@H](O)[C@@H]1O
inactive: locus YAL013W, strain DEP1, stronger effect = lower value 1.04 | locus YAL040C, strain CLN3, stronger effect = lower value 1 | locus YCL061C, strain MRC1 (second series), stronger effect = lower value 1.01 | locus YDR363W, strain ESC2, stronger effect = lower value 1.02 | locus YER002W, strain NOP16, stronger effect = lower value 1.04 | locus YGR229C, strain SMI1, stronger effect = lower value 1.07 | locus YJR075W, strain HOC1, stronger effect = lower value 1.01 | locus YMR263W, strain SAP30, stronger effect = lower value 1.01 | locus YMR307W, strain GAS1, stronger effect = lower value 1 | locus YNL153C, strain GIM3, stronger effect = lower value 1.02 | locus YNL175C, strain NOP13, stronger effect = lower value 1 | locus YNL197C, strain WHI3, stronger effect = lower value 1 | locus YNL224C, strain SQS1, stronger effect = lower value 0.984 | locus YNL322C, strain KRE1, stronger effect = lower value 1.02 | locus YOR083W, strain WHI5 (second series), stronger effect = lower value 1.01 | locus YPL055C, strain LGE1, stronger effect = lower value 1.02 | locus YPL241C, strain CIN2, stronger effect = lower value 1.01
